# Assay outcomes from PubChem BioAssay.
# This is a sample that favours compounds with a hit; in the whole collection about 5.4% have one here.
# Beta cell apopt: inhibitors of cytokine-induced beta cell apoptosis, primary screen, luminescence; protection from apoptosis, % (test concentration not listed); actives 0.8% (n = 300,000); INS-1E cytokine-induced death, ATP luminescence, 48 h; percent of positive-control rescue, neutral wells zero;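 active = Every replicate reaches about 75%, or at least half do and their mean reaches it too, limit read from the data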;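 also: 0% = cytokine-treated negative control wells and 100% = positive control rescue; higher means more ATP so stronger rescue from cytokine killing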
# CSC inhib: cancer stem cell viability inhibitors, primary screen, luminescence. cancer stem cell-like cells viability. inhibition, % at 7.5 µM. actives 1.1% (n = 300,000); in the data active = inhibition above about 75%; tested in HMLE shEcad cells
# SKKanGAS inh: S. pyogenes SKKanGAS growth inhibitors in kanamycin, primary screen, streptokinase expression inhibitor project, SKKanGAS strain, BacTiter-Glo luminescence | 6 h | inhibition, % at 7.5 µM | AID 1662, 2009 | actives 1.3% (n = 300,000);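 active = mean replicate score, as percent of positive control median, at least 50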;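 also: strain carries kanamycin resistance gene driven by streptokinase promoter and grows in 40 µg/ml kanamycin; loss of luminescence reflects streptokinase promoter inhibition or plain growth inhibition; 0% = median of DMSO wells and 100% = positive control at its reference dose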
# Mdm2-MdmX inh: inhibitors of human Mdm2-MdmX association, primary screen, cell-based, luminescence, split luciferase, SaOS-2, uHTS; Protein Mdm4 (Homo sapiens) + E3 ubiquitin-protein ligase Mdm2 (Homo sapiens), …; SaOS-2 split-luciferase Mdm2/MdmX complementation; inhibition, % at 8 µM; actives 3% (n = 330,000);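 active = inhibition of at least 50% at 8 µM in the primary screen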
# MPTP inh: mitochondrial permeability transition pore inhibitors, primary screen, biochemical, isolated mouse mitochondria, absorbance; inhibition, % at 10 µM; Ca2+ swelling absorbance, 30 min; actives 1.4% (n = 360,000);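 active = inhibition of 50% or more, scaled per plate between neutral and stimulator controls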;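 also: 0% = DMSO wells given calcium and 100% = 1 mM EGTA wells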
# Calb FLC: C. albicans growth inhibition with fluconazole, primary screen, CaCi-2 strain, Alamar Blue fluorescence; C. albicans CaCi-2 (fluconazole-resistant clinical isolate) + fluconazole, 48 h; growth inhibition, % (no concentration beside the values); actives 0.57% (n = 300,000); AID 1979, 2009;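 active = growth inhibition above about 58% in most replicates, limit read from the data, passing the limit was not always enough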;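 also: all wells also contain fluconazole at 8 µg/ml as a sub-toxic cotreatment; 0% = median of DMSO wells and 100% = median of geldanamycin control wells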
# Mdm2-MdmX conf: Mdm2-MdmX complex disruptors, retested hits, confirmation, luminescence, single concentration. shares compounds with Mdm2-MdmX inh. Mdm2-MdmX binding, luminescent assay. inhibition, % at 8 µM. actives 55% (n = 10,000); in the data active = inhibition above about 40%
# FLuc counter: full-length luciferase signal inhibition, confirmation, counter-screen for Mdm2/MdmX interaction inhibitor project, cell-based, single concentration, SaOS-2; shares compounds with Mdm2-MdmX inh; inhibition, % at 8 µM; actives 77% (n = 6,200); SaOS-2 full-length luciferase counterscreen, luminescence;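 active = mean inhibition at 8 µM reaching about 37%, which flags the compound as non-specific, limit read from the data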;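 also: p53-null SaOS-2 cells with luciferase driven by a doxycycline-inducible promoter; compound on cells about two nights before reading with doxycycline added after day one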
# Numbers without * were called inactive; ? = inconclusive; . = no result given.
SMILES,Beta cell apopt,CSC inhib,SKKanGAS inh,Mdm2-MdmX inh,MPTP inh,Calb FLC,Mdm2-MdmX conf,FLuc counter
COc1ccc(/C=C/C(=O)c2ccc([N+](=O)[O-])o2)cc1,127*,?,30,100*,0,-1,68*,42*
O=C(Nc1ccc(Nc2ccccc2)cc1)c1cc([N+](=O)[O-])ccc1Cl,16,78*,-9,54*,2,9,38,.
CCn1c(=O)c(C(=O)NC(C)C)c(O)c2ccccc21,1,18,-2,37,1,-3,.,.
N/C(=N\OC(=O)c1ccc(Cl)cc1[N+](=O)[O-])c1ccccn1,5,-2,-1,-78,0,12,.,.
Nc1ncn(C2O[C@H](CO)[C@@H](O)[C@H]2O)c(=O)n1 (stereo partly specified),5,54,.,54*,.,.,64*,57*
CC(=O)Nc1ccc(NC(=O)C(C)OC(=O)CCc2nc3ccccc3s2)cc1 (stereo unspecified),-7,.,2,11,0,11,.,.
Cc1nn(Cc2c(Cl)cccc2Cl)c(C)c1NC(=O)Cn1nc([N+](=O)[O-])c(Cl)c1C,-3,-12,0,70*,2,-6,4,.
Nc1ccc2ncccc2c1N,-3,43,.,.,1,.,.,.
O=C(Nc1ccc2c(c1)CCC2)c1ccc(F)cc1,8,12,-4,-232,1,20,.,.
Cc1cccc(OCC(=O)NCC(=O)N/N=C/c2ccc(O)cc2O)c1,19,60,1,46,0,0,.,.
O=S(=O)(NCCSCc1ccc(Cl)c(Cl)c1)c1ccc2c(c1)OCCO2,4,14,13,8,1,1,.,.
Cc1onc(-c2ccccc2)c1C(=O)OCc1nnc(-c2ccc([N+](=O)[O-])cc2)o1,-9,5,.,19,0,.,.,.
O=C(CCCN1C(=O)c2ccccc2C1=O)Nc1ccc(S(=O)(=O)N2CCCCC2)cc1,3,-9,-1,-20,-2,3,.,.
COc1cc(OC)c2c(-c3cccc(-c4ccc(NC(C)=O)cc4)c3)cc(=O)oc2c1,.,.,.,60*,2,.,63*,79*
CCOc1ccc(NC(=O)c2ccc3c(=O)n(-c4ccc(OC)cc4OC)c(=S)[nH]c3c2)cc1,-2,11,?,2,0,11,.,.
Cc1ccccc1NC(=S)N1CCN(c2ccccc2C)CC1,-1,6,-1,14,0,10,.,.
CC(Oc1ccc(Br)cc1)C(=O)Nc1ccc(S(=O)(=O)N(C)C2CCN(C)CC2)cc1 (stereo unspecified),22,29,-3,59*,0,3,39,76*
CC[C@H](C)[C@@H](C(=O)NCCCCCCCCCCC(=O)N1CCN(C(=O)OC(C)(C)C)CC1)n1cc(CCCCN=C(NC(=O)OC(C)(C)C)NC(=O)OC(C)(C)C)nn1,112*,4,.,64*,.,.,25,.
O=C(NCc1cccnc1)c1ccc(NS(=O)(=O)c2ccccc2)cc1,-3,-1,2,10,-2,-5,.,.
CC(C)Cc1nc2oc3c(NCC4CCCO4)ncnc3c2c2c1CCC2 (stereo unspecified),.,23,0,53*,2,1,55*,75*
OCCCn1c(C2CCCN2c2nc(-c3ccc(Cl)cc3)cs2)nc2cc(Cl)c(N3CCCCC3)cc21 (stereo unspecified),-13,13,11,73*,1,0,19,.
